Experiment [1] is described as follows: ATG_GLI_CIS: Attagene CIS-FACTORIAL HepG2 Assay for human Zinc Finger Protein GLI1 (AID 2282945). The note with it: HepG2, Attagene cis-factorial reporter mRNA, GLI element; actives raise or lower the signal. The essentials:
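HepG2 cells transiently transfected with cis-promoter multiplexed reporter units report endogenous transcription factor activity. After 24 h chemical exposure, reporter mRNA was quantified by RT-PCR, 6-FAM labelling, HpaI digestion and capillary electrophoresis, with bidirectional fitting against DMSO.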

Experiment [2] addresses Bile acid receptor (Homo sapiens) (UniProt Q96RI1). Description: ATG_IR1_CIS: Attagene CIS-FACTORIAL HepG2 Assay for human Nuclear Receptor Subfamily 1 Group H Member 4 (NR1H4), IR1 submotif (AID 2282946). The following applies: IR1 reporter transcription, actives raise or lower the signal. The essentials: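 Transient MRTU transfection, HepG2; 24 h dosing; RNA → RT-PCR → 6-FAM primer extension → HpaI digest → capillary electrophoresis fluorescence. Gain/loss of signal fitted relative to DMSO.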

Experiment [3] is described as follows: ATG_ISRE_CIS: Attagene CIS-FACTORIAL HepG2 Assay for human Interferon Regulatory Factor 1 (IRF1) binding to an Interferon-Stimulated Response Element (ISRE) (AID 2282948). The note with it: HepG2 ISRE cis-reporter (Attagene), mRNA transcription readout; actives raise or lower the signal. The method in brief:
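Transiently transfected HepG2 cells carrying cis-element reporter units, dosed 24 hours. Reporter mRNA quantified by RT-PCR, fluorescent primer extension, HpaI digestion and capillary electrophoresis. Bidirectional fitting relative to DMSO.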

The nature of experiment [4]: ATG_M_32_CIS: Attagene CIS-FACTORIAL HepG2 Assay for M32 Transcription Factor (Internal Marker) (AID 2282949).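 Note: background control marker of the multiplexed CIS panel rather than a real target.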 The note with it: HepG2 Attagene cis-factorial M32 reporter, mRNA; actives raise or lower the signal. The method in brief:
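Internal background marker read-out: RT-PCR/capillary electrophoresis fluorescence of reporter transcripts from transiently transfected HepG2 cells after 24 h chemical exposure. Activity fitted bidirectionally relative to DMSO negative control.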

A short description of experiment [5]: ATG_M_06_CIS: Attagene CIS-FACTORIAL HepG2 Assay for M06 Transcription Factor (Internal Marker) (AID 2282950). The following applies: HepG2 Attagene CIS-FACTORIAL M06 internal marker reporter; actives raise or lower the signal. The essentials: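 Fluorescence-labelled RT-PCR products from cis-promoter reporter units, cut with HpaI and resolved by capillary electrophoresis, give the signal. Cells are human HepG2, dosed for 24 h. Serves as background control, fitted relative to DMSO.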

Experiment [6] addresses Hypoxia-inducible factor 1-alpha (Homo sapiens) (UniProt Q16665). Description: ATG_HIF1a_CIS: Attagene CIS-FACTORIAL HepG2 Assay for human Hypoxia Inducible Factor 1 (HIF1A) (AID 2282951). The note with it: HepG2 Attagene cis-factorial HIF1a reporter transcription; actives raise or lower the signal. The essentials: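 Transient MRTU transfection of human HepG2 liver cells, 24 h compound treatment, then total RNA isolation, oligo(dT) reverse transcription, PCR amplification, fluorescent labelling and capillary electrophoresis of reporter fragments. Gain or loss relative to DMSO.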

The target in experiment [7] is Hepatocyte nuclear factor 6 (Homo sapiens) (UniProt Q9UBC0). Description: ATG_HNF6_CIS: Attagene CIS-FACTORIAL HepG2 Assay for human Hepatocyte Nuclear Factor 6 (HNF6) (AID 2282952). The following applies: HepG2 Attagene cis-factorial HNF6 reporter transcription; actives raise or lower the signal. The essentials:
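HepG2 cells transiently transfected with cis-element-driven multiplexed reporter units measuring endogenous transcription factor activity. After 24 h exposure, reporter mRNA quantified by RT-PCR, FAM-labelled fragments and capillary electrophoresis; bidirectional fitting versus DMSO.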

Experiment [8] addresses Heat shock factor protein 1 (Homo sapiens) (UniProt Q00613). Description: ATG_HSE_CIS: Attagene CIS-FACTORIAL HepG2 Assay for human Heat Shock Transcription Factor 1 (HSE) (AID 2282953). The following applies: HepG2 HSE cis-reporter, Attagene RNA transcription; actives raise or lower the signal. The essentials:
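After a 24 h incubation with test chemical, transfected HepG2 cells were harvested for RNA; reporter transcripts were measured by RT-PCR and capillary electrophoresis. Values reflect gain or loss of signal relative to DMSO.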

A short description of experiment [9]: ATG_MRE_CIS: Attagene CIS-FACTORIAL HepG2 Assay for human Metal Responsive Element (MRE) (AID 2282954). The following applies: HepG2 MRE cis-reporter transcription, Attagene multiplex; actives raise or lower the signal. The method in brief: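 HepG2 cells transiently transfected with multiple cis-element reporter units measure endogenous MTF1-driven transcription. After 24 h compound exposure, reporter mRNA is quantified by RT-PCR with 6-FAM labelling, HpaI digestion and capillary electrophoresis; bidirectional fits versus DMSO.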

Experiment [10] concerns the target Paired box protein Pax-6 (Homo sapiens) (UniProt P26367). Description: ATG_Pax6_CIS: Attagene CIS-FACTORIAL HepG2 Assay for human Paired Box 6 (PAX6) (AID 2282956). The note with it: HepG2 CIS-FACTORIAL PAX6 reporter transcription, RNA readout; actives raise or lower the signal. The essentials: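 HepG2 cells transiently transfected with cis-promoter-driven multiplexed reporter units sensing endogenous transcription factor activity; 24 h chemical exposure. Reporter mRNA quantified by RT-PCR, 6-FAM labelling, HpaI digestion and capillary electrophoresis; bidirectional fit versus DMSO baseline.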

Experiment [11] can be described thus: ATG_PXRE_CIS: Attagene CIS-FACTORIAL HepG2 Assay for human Pregnane X Receptor Element (PXRE) (AID 2282957). The following applies: HepG2 Attagene CIS-FACTORIAL PXRE reporter, mRNA; actives raise or lower the signal. The method in brief:
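HepG2 cells transiently transfected with cis-element-driven multiplexed reporter units; after 24 h chemical exposure, reporter mRNA measured by RT-PCR, 6-FAM labelling, HpaI digestion and capillary electrophoresis. Bidirectional fitting relative to DMSO.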

Experiment [12] in a line: ATG_PPRE_CIS: Attagene CIS-FACTORIAL HepG2 Assay for human Peroxisome Proliferator-activated Response Element (PPRE) (AID 2282958). The following applies: HepG2 PPRE cis-element reporter, Attagene transcription factor profiling; actives raise or lower the signal. The essentials: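 HepG2, transient MRTU transfection (cis promoter elements, endogenous TFs). 24 h dosing. RNA → oligo(dT) RT → PCR → 6-FAM primer extension → HpaI digest → CE. Bidirectional fit vs DMSO.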

Experiment [13] in a line: ATG_RORE_CIS: Attagene CIS-FACTORIAL HepG2 Assay for human RAR-related Orphan Receptor Element (RORE) (AID 2282959). The following applies: HepG2 Attagene cis-factorial RORE reporter, mRNA; actives raise or lower the signal. The essentials:
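Transient MRTU transfection of human HepG2 liver cells (FuGene 6); 24 h compound exposure; TriZol RNA, oligo(dT) RT, PCR, FAM labeling, HpaI cut, CE fragment analysis. DMSO = negative control/baseline.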

Experiment [14] is described as follows: ATG_Sox_CIS: Attagene CIS-FACTORIAL HepG2 Assay for human SRY-box transcription factor (SOX) (AID 2282960). The note with it: HepG2 Attagene cis-factorial SOX reporter, mRNA; actives raise or lower the signal. The method in brief:
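Endogenous factor activity in human liver HepG2 cells carrying transfected cis-regulated reporter units. RNA taken 24 h post-dose, reverse-transcribed, PCR-amplified and sized by capillary electrophoresis. Gain or loss of signal fitted relative to DMSO.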

For experiment [15], the target named is Transcription factor Sp1 (Homo sapiens) (UniProt P08047). Description: ATG_Sp1_CIS: Attagene CIS-FACTORIAL HepG2 Assay for human Specificity Protein 1 (Sp1) (AID 2282961). The following applies: HepG2 Sp1 cis-reporter transcription, actives raise or lower the signal. The essentials:
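Transient MRTU-transfected HepG2, 24 h compound exposure. Total RNA → oligo(dT) RT → PCR of reporter → 6-FAM primer extension → HpaI digest → CE. Endpoint fitted both directions vs DMSO.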

Experiment [16] can be described thus: ATG_SREBP_CIS: Attagene CIS-FACTORIAL HepG2 Assay for human Sterol Regulatory Element Binding (SREBP) (AID 2282962). The note with it: HepG2 Attagene cis-factorial SREBP reporter, mRNA; actives raise or lower the signal. The method in brief: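 HepG2 cells transiently transfected with multiplexed cis-promoter reporter units sensing endogenous transcription factors; reporter mRNA measured 24 h after dosing by RT-PCR, 6-FAM labeling, HpaI digestion and capillary electrophoresis. Bidirectional fit versus DMSO.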

The target of experiment [17] is Signal transducer and activator of transcription 3 (Homo sapiens) (UniProt P40763). Description: ATG_STAT3_CIS: Attagene CIS-FACTORIAL HepG2 Assay for human Signal Transducer and Activator of Transcription 3 (STAT3) (AID 2282963). The note with it: HepG2, Attagene cis-factorial STAT3 reporter transcription; actives raise or lower the signal. The method in brief:
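HepG2 cells transiently transfected with cis-element-driven multiple reporter transcription units; after 24 h chemical exposure, reporter mRNA measured by RT-PCR, 6-FAM primer-extension labelling, HpaI digestion and capillary electrophoresis. Bidirectional fitting versus DMSO baseline.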

The nature of experiment [18]: ATG_TA_CIS: Attagene CIS-FACTORIAL HepG2 Assay for human TA Basal Promoter (AID 2282964). The note with it: HepG2 Attagene CIS-factorial TA basal promoter reporter; actives raise or lower the signal. The essentials: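 Multiplexed mRNA reporter assay, HepG2, 24 h. Reporter cDNA amplified, 6-FAM primer-extended, HpaI-cut, CE-sized; DMSO = negative control and baseline.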

A short description of experiment [19]: ATG_GRE_CIS: Attagene CIS-FACTORIAL HepG2 Assay for human Glucocorticoid Response Elements (GRE) (AID 2282947). The following applies: HepG2 GRE cis-reporter, Attagene multiplex mRNA; actives raise or lower the signal. The method in brief:
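HepG2 cells transiently transfected with multiple cis-promoter reporter units measure endogenous TF activity; 24 h compound exposure. Reporter mRNA quantified by RT-PCR, FAM labelling, HpaI digestion and capillary electrophoresis; bidirectional fit vs DMSO baseline.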

Experiment [20] can be described thus: ATG_PBREM_CIS: Attagene CIS-FACTORIAL HepG2 Assay for human Phenobarbital-responsive Enhancer Module (PBREM) (AID 2282955). The note with it: HepG2 PBREM cis-reporter, Attagene multiplexed transcription; actives raise or lower the signal. The essentials:
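Endogenous transcription factors in human liver HepG2 cells drive a PBREM cis-element reporter, whose transcript level after 24 h treatment is quantified by RT-PCR with capillary electrophoresis; activity fitted in both directions against DMSO.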

A word on the AC50: it is the concentration at which the activity in the assay is half-maximal.

Calls of active or inactive are those of the source. Rule for the calls: active = hit-call score of the fitted dose curve at least 0.9, where 1 is the maximum; inactive = score below 0.9.

Chain of Bile acid receptor (Homo sapiens) (Q96RI1 whole entry, looked up): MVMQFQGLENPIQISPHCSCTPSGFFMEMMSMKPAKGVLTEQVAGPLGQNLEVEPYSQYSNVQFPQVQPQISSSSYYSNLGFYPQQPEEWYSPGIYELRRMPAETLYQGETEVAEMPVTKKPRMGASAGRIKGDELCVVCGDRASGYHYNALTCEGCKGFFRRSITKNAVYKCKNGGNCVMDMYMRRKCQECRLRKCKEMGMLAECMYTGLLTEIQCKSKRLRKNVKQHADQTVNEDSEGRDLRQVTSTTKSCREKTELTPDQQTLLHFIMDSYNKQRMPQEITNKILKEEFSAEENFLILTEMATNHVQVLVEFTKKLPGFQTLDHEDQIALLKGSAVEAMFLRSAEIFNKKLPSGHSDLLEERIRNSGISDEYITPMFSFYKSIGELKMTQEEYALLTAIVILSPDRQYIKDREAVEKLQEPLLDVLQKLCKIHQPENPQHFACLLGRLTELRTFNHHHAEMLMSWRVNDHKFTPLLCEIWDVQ
Chain of Signal transducer and activator of transcription 3 (Homo sapiens) (P40763 whole entry, looked up): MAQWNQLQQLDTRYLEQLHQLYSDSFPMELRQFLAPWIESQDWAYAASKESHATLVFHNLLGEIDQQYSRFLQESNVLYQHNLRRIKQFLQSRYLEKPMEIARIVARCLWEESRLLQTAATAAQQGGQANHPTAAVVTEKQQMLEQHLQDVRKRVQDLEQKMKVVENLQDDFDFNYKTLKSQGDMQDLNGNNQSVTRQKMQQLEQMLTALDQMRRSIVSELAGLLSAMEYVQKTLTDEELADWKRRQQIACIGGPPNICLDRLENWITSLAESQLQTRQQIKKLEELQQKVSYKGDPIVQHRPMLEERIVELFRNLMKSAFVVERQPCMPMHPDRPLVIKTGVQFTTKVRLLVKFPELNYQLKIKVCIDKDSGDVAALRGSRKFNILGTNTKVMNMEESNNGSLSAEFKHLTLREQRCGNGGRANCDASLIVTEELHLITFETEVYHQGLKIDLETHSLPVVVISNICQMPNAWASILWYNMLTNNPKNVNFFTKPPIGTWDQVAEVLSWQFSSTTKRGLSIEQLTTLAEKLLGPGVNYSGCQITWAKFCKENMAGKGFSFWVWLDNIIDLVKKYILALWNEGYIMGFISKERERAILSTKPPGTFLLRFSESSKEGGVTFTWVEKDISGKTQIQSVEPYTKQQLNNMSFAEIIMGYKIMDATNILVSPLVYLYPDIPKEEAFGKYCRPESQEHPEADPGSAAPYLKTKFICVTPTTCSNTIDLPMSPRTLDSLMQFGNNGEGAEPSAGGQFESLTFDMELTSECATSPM
Chain of Heat shock factor protein 1 (Homo sapiens) (Q00613 whole entry, looked up): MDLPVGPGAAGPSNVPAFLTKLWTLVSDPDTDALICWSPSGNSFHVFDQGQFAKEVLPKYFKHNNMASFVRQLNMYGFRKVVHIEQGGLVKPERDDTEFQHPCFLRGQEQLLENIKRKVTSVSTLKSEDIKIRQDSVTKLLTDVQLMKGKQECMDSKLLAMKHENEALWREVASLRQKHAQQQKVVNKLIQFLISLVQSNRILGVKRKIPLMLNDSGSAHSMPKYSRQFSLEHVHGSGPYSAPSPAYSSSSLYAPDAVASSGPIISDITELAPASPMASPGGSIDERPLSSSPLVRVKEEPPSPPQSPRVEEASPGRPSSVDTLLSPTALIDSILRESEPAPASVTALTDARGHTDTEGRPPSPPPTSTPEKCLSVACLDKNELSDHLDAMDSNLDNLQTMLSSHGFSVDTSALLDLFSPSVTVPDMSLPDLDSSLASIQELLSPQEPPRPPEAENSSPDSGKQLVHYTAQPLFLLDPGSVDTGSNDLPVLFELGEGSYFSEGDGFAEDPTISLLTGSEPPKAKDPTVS
Chain of Transcription factor Sp1 (Homo sapiens) (P08047 whole entry, looked up): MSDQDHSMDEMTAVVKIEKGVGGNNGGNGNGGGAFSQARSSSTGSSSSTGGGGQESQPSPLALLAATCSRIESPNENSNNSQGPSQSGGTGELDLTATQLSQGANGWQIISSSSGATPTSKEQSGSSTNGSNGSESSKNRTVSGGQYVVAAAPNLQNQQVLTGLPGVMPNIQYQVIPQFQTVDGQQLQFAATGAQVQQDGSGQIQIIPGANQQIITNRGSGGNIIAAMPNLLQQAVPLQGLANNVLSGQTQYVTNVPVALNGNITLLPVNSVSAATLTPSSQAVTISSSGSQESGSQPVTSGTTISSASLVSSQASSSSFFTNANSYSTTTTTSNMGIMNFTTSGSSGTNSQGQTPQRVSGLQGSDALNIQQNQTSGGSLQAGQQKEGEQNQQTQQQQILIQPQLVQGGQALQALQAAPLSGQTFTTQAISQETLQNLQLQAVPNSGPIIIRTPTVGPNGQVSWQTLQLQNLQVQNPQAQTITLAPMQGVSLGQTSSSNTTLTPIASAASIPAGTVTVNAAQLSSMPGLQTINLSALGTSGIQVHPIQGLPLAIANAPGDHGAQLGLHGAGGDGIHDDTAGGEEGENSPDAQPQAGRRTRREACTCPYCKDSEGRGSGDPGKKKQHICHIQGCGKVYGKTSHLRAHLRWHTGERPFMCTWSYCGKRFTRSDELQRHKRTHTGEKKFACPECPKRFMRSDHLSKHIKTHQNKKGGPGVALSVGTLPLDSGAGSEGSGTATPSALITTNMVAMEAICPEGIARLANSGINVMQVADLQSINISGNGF
Chain of Paired box protein Pax-6 (Homo sapiens) (P26367 whole entry, looked up): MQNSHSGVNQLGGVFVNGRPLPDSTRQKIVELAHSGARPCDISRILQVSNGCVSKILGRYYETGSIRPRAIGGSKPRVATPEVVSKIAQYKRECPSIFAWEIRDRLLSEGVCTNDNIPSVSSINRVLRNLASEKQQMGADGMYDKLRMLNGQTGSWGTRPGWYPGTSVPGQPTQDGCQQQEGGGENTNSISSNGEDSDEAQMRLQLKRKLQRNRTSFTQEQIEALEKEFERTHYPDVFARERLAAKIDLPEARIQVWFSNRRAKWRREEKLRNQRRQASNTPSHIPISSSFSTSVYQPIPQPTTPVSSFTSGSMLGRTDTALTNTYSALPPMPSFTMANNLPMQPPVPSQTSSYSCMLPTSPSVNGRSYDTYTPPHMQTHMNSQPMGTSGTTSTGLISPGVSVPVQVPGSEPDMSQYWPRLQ
Chain of Hepatocyte nuclear factor 6 (Homo sapiens) (Q9UBC0 whole entry, looked up, the tested form may be a part): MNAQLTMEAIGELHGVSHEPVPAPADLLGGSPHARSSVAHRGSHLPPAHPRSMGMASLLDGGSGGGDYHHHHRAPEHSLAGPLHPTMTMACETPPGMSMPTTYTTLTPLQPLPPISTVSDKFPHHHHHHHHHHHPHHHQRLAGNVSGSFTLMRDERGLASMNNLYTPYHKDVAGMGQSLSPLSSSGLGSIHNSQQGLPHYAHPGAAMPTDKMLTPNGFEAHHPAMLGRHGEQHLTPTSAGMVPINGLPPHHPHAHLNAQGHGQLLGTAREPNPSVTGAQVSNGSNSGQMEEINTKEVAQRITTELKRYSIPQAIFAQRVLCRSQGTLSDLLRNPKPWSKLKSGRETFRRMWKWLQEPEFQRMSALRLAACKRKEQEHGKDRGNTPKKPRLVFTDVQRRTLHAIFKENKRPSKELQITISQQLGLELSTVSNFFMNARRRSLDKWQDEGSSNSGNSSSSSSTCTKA
Chain of Hypoxia-inducible factor 1-alpha (Homo sapiens) (Q16665 whole entry, looked up, the tested form may be a part): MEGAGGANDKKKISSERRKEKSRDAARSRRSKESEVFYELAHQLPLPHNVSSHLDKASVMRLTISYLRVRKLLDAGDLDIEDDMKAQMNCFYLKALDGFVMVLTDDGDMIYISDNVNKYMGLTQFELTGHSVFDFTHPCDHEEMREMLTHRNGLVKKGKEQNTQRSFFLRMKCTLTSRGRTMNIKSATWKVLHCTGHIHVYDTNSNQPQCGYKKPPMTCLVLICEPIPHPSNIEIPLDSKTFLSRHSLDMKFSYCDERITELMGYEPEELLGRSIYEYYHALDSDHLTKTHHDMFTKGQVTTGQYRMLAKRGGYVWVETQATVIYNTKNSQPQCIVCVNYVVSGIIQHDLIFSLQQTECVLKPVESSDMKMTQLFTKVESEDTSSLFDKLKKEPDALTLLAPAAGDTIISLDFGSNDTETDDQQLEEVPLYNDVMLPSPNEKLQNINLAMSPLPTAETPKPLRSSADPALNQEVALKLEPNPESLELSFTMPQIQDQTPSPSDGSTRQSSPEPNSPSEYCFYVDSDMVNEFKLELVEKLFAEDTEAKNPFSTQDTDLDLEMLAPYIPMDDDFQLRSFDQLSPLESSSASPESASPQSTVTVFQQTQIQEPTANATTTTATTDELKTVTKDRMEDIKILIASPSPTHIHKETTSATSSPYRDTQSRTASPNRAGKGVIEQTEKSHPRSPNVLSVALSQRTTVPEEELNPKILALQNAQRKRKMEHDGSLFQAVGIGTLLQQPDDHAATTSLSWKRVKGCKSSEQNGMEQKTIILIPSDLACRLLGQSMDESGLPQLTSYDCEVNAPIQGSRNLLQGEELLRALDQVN

For the molecule `CCCCCCCCCCCCc1ccc(O)cc1`, the molecule was classed as inactive in experiment [1], in experiment [2], in [3], in experiment [4], in experiment [5] and in experiment [6]. Moreover, the outcome in [7], in experiment [8], in experiment [9], in experiment [10], in experiment [12] and in experiment [13] was inactive. The molecule was called inactive in experiment [14], in experiment [15], in [16], in experiment [17] and in experiment [18]. Also, in experiment [11], the AC50 is 1.53 µM (active).
In the case of `C=CCNCC=C`, the molecule was classed as inactive in experiment [1], in experiment [2], in [19], in [3], in experiment [4] and in [7]. Further, the molecule was classed as inactive in experiment [8], in [9], in experiment [14], in experiment [15], in experiment [16] and in experiment [17]. The outcome in [18] was inactive. Further, the concentration at half-maximal activity (AC50) in [6] is 28.3 µM (active); in experiment [11], 52.1 µM (active).
Turning to `CCCCCCCOC(=O)c1ccc(O)cc1`, the AC50 is 45.7 µM (active) in experiment [1], 50.9 µM (active) in experiment [2], 33.4 µM (active) in [14] and 33.4 µM (active) in [15]. Moreover, the molecule was called inactive in [19], in experiment [3], in [4], in experiment [5], in experiment [7] and in experiment [8]. The outcome in experiment [20], in experiment [10], in [11], in [16], in experiment [17] and in experiment [18] was inactive.
Take `C1CCSC1`: the molecule was called inactive in experiment [1], in [2], in [19], in [3], in experiment [4] and in experiment [7]. The outcome in [8], in experiment [9], in [10], in experiment [11], in experiment [12] and in [14] was inactive. The molecule was called inactive in experiment [15], in [16], in [17] and in experiment [18].

(Values after PubChem BioAssay (EPA / NIEHS).)
